# Inconclusive results are not listed. Where a call stands in place of a potency, no number is given. Unmarked numbers belong to inactive results. Activity calls are given as the source filed them. The call rests on the fitted dose curve; in most records, active means well fitted curve in the direction sought with a large enough effect; inconclusive means small, poorly fitted or top-dose-only effect, or another doubt; inactive means no such curve, though single readings can be large; an effect the other way counts as inactive or inconclusive.
# Legend:
# CRL-7250 = normal cell line; test: Cytotoxic Profiling of Annotated Libraries Using Quantitative High-Throughput Screening (AID 1296008); details: Five cell lines viability, CellTiter-Glo ATP luminescence, 48-72 h; max response: active compounds read low; further: nearly all actives have a fitted effect of over 60% in size
# Procedure, shortened: (§1)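 Compounds were pin-transferred onto cells and incubated 48 or 72 hr at 37 degree Celsius, 95% humidity. CellTiter-Glo was added, plates sat 10 min at room temperature, then ATP-coupled luminescence was imaged as the viability read-out.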
# HEK293 = test: as above; details: Five cell lines viability, CellTiter-Glo ATP luminescence, 48-72 h; max response: active compounds read low
# Procedure, shortened: as §1
# HaCat [1] = test: as above; details: Five cell lines viability, CellTiter-Glo ATP luminescence, 48-72 h; max response: active compounds read low
# Procedure, shortened: as §1
# KB-3-1 = test: as above; details: Five cell lines viability, CellTiter-Glo ATP luminescence, 48-72 h; max response: active compounds read low
# Procedure, shortened: as §1
# NIH3T3 [2] = test: as above; details: Five cell lines viability, CellTiter-Glo ATP luminescence, 48-72 h; max response: active compounds read low
# Procedure, shortened: as §1
# HACAT [3] = test: qHTS assay to identify novel small-molecules to repurpose for Merkel cell carcinoma treatment (AID 1296009); details: MCC and control cell lines, CellTiter-Glo viability, 72 h; at 44.8 µM (top of the series) unless noted; further: nearly all actives have a fitted effect of over 60% in size
# Procedure, shortened: (§2)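 Luminescence from CellTiter-Glo, read 10 min after addition at room temperature, reported viability following a 72 hr, 37 degree celsius treatment with NPC or MIPE compounds in titration; values normalized to plate controls.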
# NIH3T3 [4] = test: as above; details: MCC and control cell lines, CellTiter-Glo viability, 72 h; at 44.8 µM (top of the series) unless noted
# Procedure, shortened: as §2
# C33A = test: Primary qHTS to identify gynecologic anti-cancer compounds using libraries of approved drugs and bioactive compounds (AID 1345084); details: Gynecologic cancer cell panel viability, ATPlite luminescence, 48 h; series mostly up to 57.5 µM; further: nearly all actives have a fitted effect of over 55% in size; further: potency means the concentration at half of the fitted maximal effect
# Procedure, shortened: (§3)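 48 h compound exposure at 37 C, 5% CO2; five-point qHTS. ATPlite luminescence readout of cell ATP.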
# CAOV3 = test: as above; details: Gynecologic cancer cell panel viability, ATPlite luminescence, 48 h; series mostly up to 57.5 µM
# Procedure, shortened: as §3
# CASKI = test: as above; details: Gynecologic cancer cell panel viability, ATPlite luminescence, 48 h; series mostly up to 57.5 µM
# Procedure, shortened: as §3
# Es-2 = test: as above; details: Gynecologic cancer cell panel viability, ATPlite luminescence, 48 h; series mostly up to 57.5 µM
# Procedure, shortened: as §3
# HeLa = test: as above; details: Gynecologic cancer cell panel viability, ATPlite luminescence, 48 h; series mostly up to 57.5 µM
# Procedure, shortened: as §3
# Hek293T = test: as above; details: Gynecologic cancer cell panel viability, ATPlite luminescence, 48 h, control line for the selectivity index; series mostly up to 57.5 µM
# Procedure, shortened: as §3
# JEG-3 = test: as above; details: Gynecologic cancer cell panel viability, ATPlite luminescence, 48 h; series mostly up to 57.5 µM
# Procedure, shortened: as §3
smiles,measurement,setting,value
COC(=O)C1=CO[C@@H](O[C@@H]2O[C@H](CO[C@@H]3O[C@H](CO)[C@@H](O)[C@H](O)[C@H]3O)[C@@H](O)[C@H](O)[C@H]2O)[C@@H]2C(CO)=CC[C@H]12,max response,CRL-7250,-2.64%
same,max response,HEK293,1.28%
same,outcome,HaCat [1],inactive
same,outcome,KB-3-1,inactive
same,outcome,NIH3T3 [2],inactive
same,outcome,HACAT [3],inactive [at 17.4 µM]
same,outcome,NIH3T3 [4],inactive [at 17.4 µM]
same,Potency,C33A,inactive
same,Potency,CAOV3,inactive
same,outcome,CASKI,inactive
same,Potency,Es-2,inactive
same,Potency,HeLa,inactive
same,Potency,Hek293T,inactive
same,Potency,JEG-3,inactive
CC(=C\C(C)O)/C=C(\C)C(=O)CC1CC(CC(N)=O)CC(=O)O1 (stereo not given),outcome,CRL-7250,inactive
same,max response,HEK293,1.11%
same,outcome,HaCat [1],inactive
same,outcome,KB-3-1,inactive
same,outcome,NIH3T3 [2],inactive
same,outcome,HACAT [3],inactive
same,outcome,NIH3T3 [4],inactive
same,Potency,C33A,inactive
same,Potency,CAOV3,inactive
same,outcome,CASKI,inactive
same,Potency,Es-2,inactive
same,Potency,HeLa,inactive
same,Potency,Hek293T,inactive
same,Potency,JEG-3,inactive
CCC(C)/C=C(C)/C=C/C(=O)C1CCC(O)C(C)(O)C1=O (stereo not given),max response,CRL-7250,4.93%
same,max response,HEK293,0.989%
same,outcome,HaCat [1],inactive
same,max response,KB-3-1,9.09%
same,outcome,NIH3T3 [2],inactive
same,outcome,HACAT [3],inactive
same,outcome,NIH3T3 [4],inactive
same,Potency,C33A,inactive
same,Potency,CAOV3,inactive
same,outcome,CASKI,inactive
same,Potency,Es-2,inactive
same,Potency,HeLa,inactive
same,Potency,Hek293T,inactive
same,Potency,JEG-3,inactive
OC[C@@]1(O)CO[C@@H](OC[C@H]2O[C@@H](Oc3ccccc3)[C@H](O)[C@@H](O)[C@@H]2O)[C@@H]1O,outcome,CRL-7250,inactive
same,max response,HEK293,-6.8%
same,outcome,HaCat [1],inactive
same,max response,KB-3-1,0.107%
same,outcome,NIH3T3 [2],inactive
same,outcome,HACAT [3],inactive
same,outcome,NIH3T3 [4],inactive
same,Potency,C33A,inactive
same,Potency,CAOV3,inactive
same,outcome,CASKI,inactive
same,Potency,Es-2,inactive
same,Potency,HeLa,inactive
same,Potency,Hek293T,inactive
same,Potency,JEG-3,inactive
CNC(C)C(=O)NC(C(=O)N1CCCC1C(=O)Nc1cccc2ncccc12)C(C)C (stereo not given),outcome,CRL-7250,inactive
same,max response,HEK293,4.04%
same,outcome,HaCat [1],inactive
same,max response,KB-3-1,2.7%
same,outcome,NIH3T3 [2],inactive
same,outcome,HACAT [3],inactive
same,outcome,NIH3T3 [4],inactive
same,Potency,C33A,inactive
same,Potency,CAOV3,10 µM (active)
same,outcome,CASKI,inactive
same,Potency,Es-2,inactive
same,Potency,HeLa,inactive
same,Potency,Hek293T,inactive
same,Potency,JEG-3,inactive
CC1(C)CC[C@]2(C(=O)O[C@@H]3O[C@H](CO)[C@@H](O)[C@H](O)[C@H]3O)CC[C@]3(C)C(=CCC4[C@@]5(C)C[C@H](O)[C@H](O[C@@H]6OC[C@@H](O)[C@H](O)[C@H]6O)[C@@](C)(CO)C5CC[C@]43C)C2C1 (stereo not given in full),max response,CRL-7250,-3.53%
same,max response,HEK293,-6.93%
same,outcome,HaCat [1],inactive
same,max response,KB-3-1,9.53%
same,outcome,NIH3T3 [2],inactive
same,outcome,HACAT [3],inactive [at 9.27 µM]
same,outcome,NIH3T3 [4],inactive [at 9.27 µM]
same,"activity change, negative = cytotoxicity",C33A,6.67% [at 11.6 µM]
same,"activity change, negative = cytotoxicity",CAOV3,10.5% [at 11.6 µM]
same,"activity change, negative = cytotoxicity",CASKI,2.82% [at 11.6 µM]
same,"activity change, negative = cytotoxicity",Es-2,1.33% [at 11.6 µM]
same,"activity change, negative = cytotoxicity",HeLa,24.4% [at 11.6 µM]
same,"activity change, negative = cytotoxicity",Hek293T,12.6% [at 11.6 µM]
same,"activity change, negative = cytotoxicity",JEG-3,17% [at 11.6 µM]
CC(=O)O[C@@H]1[C@H](O[C@@H]2O[C@H](CO)[C@@H](O)[C@H](O)[C@H]2O)[C@@H](O[C@@H]2O[C@@H](C)[C@H](O)[C@@H](O[C@@H]3O[C@H](CO)[C@@H](O)[C@H](O)[C@H]3O)[C@H]2O)[C@H](OC(=O)[C@]23CCC(C)(C)C[C@H]2C2=CCC4[C@@]5(C)C[C@H](O)[C@H](O[C@@H]6O[C@H](C(=O)O)[C@@H](O)[C@H](O)[C@H]6O)[C@@](C)(C(=O)O)C5CC[C@@]4(C)[C@]2(C)CC3)O[C@@H]1C (stereo not given in full),max response,CRL-7250,-5.6%
same,max response,HEK293,-5.4%
same,outcome,HaCat [1],inactive
same,outcome,KB-3-1,inactive
same,outcome,NIH3T3 [2],inactive
same,outcome,HACAT [3],inactive [at 9.27 µM]
same,outcome,NIH3T3 [4],inactive [at 9.27 µM]
same,"activity change, negative = cytotoxicity",C33A,2.77% [at 6.55 µM]
same,"activity change, negative = cytotoxicity",CAOV3,-7.98% [at 6.55 µM]
same,"activity change, negative = cytotoxicity",CASKI,-0.483% [at 6.55 µM]
same,"activity change, negative = cytotoxicity",Es-2,-0.374% [at 6.55 µM]
same,"activity change, negative = cytotoxicity",HeLa,0.873% [at 6.55 µM]
same,"activity change, negative = cytotoxicity",Hek293T,0.423% [at 6.55 µM]
same,"activity change, negative = cytotoxicity",JEG-3,0.0867% [at 6.55 µM]
CC1(C)CC[C@]2(C(=O)O[C@@H]3O[C@H](CO)[C@@H](O)[C@H](O)[C@H]3O)CC[C@]3(C)C(=CCC4[C@@]5(C)C[C@@H](O)[C@H](O)[C@@](C)(CO)C5[C@H](O)C[C@]43C)C2C1 (stereo not given in full),max response,CRL-7250,-10.1%
same,max response,HEK293,-14.5%
same,outcome,HaCat [1],inactive
same,max response,KB-3-1,-2.95%
same,outcome,NIH3T3 [2],inactive
same,outcome,HACAT [3],inactive [at 17.4 µM]
same,outcome,NIH3T3 [4],inactive [at 17.4 µM]
same,Potency,C33A,inactive
same,Potency,CAOV3,inactive
same,outcome,CASKI,inactive
same,Potency,Es-2,inactive
same,Potency,HeLa,inactive
same,Potency,Hek293T,inactive
same,Potency,JEG-3,inactive
CC(=O)OC1C(O)C(C)(O)C(/C=C/C(=O)O)C2(C)CCCC(C)(C)C12 (stereo not given),max response,CRL-7250,4.11%
same,max response,HEK293,0.298%
same,outcome,HaCat [1],inactive
same,max response,KB-3-1,6.25%
same,outcome,NIH3T3 [2],inactive
same,outcome,HACAT [3],inactive
same,outcome,NIH3T3 [4],inactive
same,Potency,C33A,inactive
same,Potency,CAOV3,inactive
same,outcome,CASKI,inactive
same,Potency,Es-2,inactive
same,Potency,HeLa,inactive
same,Potency,Hek293T,inactive
same,Potency,JEG-3,inactive
COc1cc(/C=C/C(=O)O)ccc1O[C@@H]1O[C@H](CO)[C@@H](O)[C@H](O)[C@H]1O[C@@H]1OC[C@](O)(CO)[C@H]1O,outcome,CRL-7250,inactive
same,max response,HEK293,-3.47%
same,outcome,HaCat [1],inactive
same,max response,KB-3-1,0.854%
same,outcome,NIH3T3 [2],inactive
same,outcome,HACAT [3],inactive [at 17.4 µM]
same,outcome,NIH3T3 [4],inactive [at 17.4 µM]
same,Potency,C33A,inactive
same,Potency,CAOV3,inactive
same,outcome,CASKI,inactive
same,Potency,Es-2,inactive
same,Potency,HeLa,inactive
same,Potency,Hek293T,inactive
same,Potency,JEG-3,inactive

# Reference: PubChem BioAssay (NCATS)
